PubChem BioAssay AID1460 (National Center for Advancing Translational Sciences (NCATS), 2008)
Among all 270,000 compounds or so, about 5,800 (2.1%) were called active. Roughly 16% stayed inconclusive and do not appear here. The list comes from a sample in which actives are over-represented; it also holds similar structures and randomly drawn compounds. Entries that show only a call come without a potency. The source holds several records for some structures; these can differ, active in one and inactive in another. Unmarked numbers belong to inactive results. Calls come from the whole dose curve; as a rule, active = well fitted inhibition curve with a large enough effect; inconclusive = small, poorly fitted or top-dose-only effect; inactive = flat fitted curve, though single readings scatter.

The compounds below were run against Microtubule-associated protein tau (Homo sapiens) (UniProt P10636) (assay: qHTS for Inhibitors of Tau Fibril Formation, Thioflavin T Binding). Settings: recombinant tau K18 P301L (four-repeat tau fragment), heparin-induced fibrillization, ThT fluorescence; series mostly up to 57.4 µM.
Excerpt: NIH Molecular Libraries Probe Production Network [MLPCN]
NIH Chemical Genomics Center [NCGC]
Assay Provider: Carlo Ballatore, University of Pennsylvania
The microtubule-associated protein tau is an abundant protein in the axons of neurons that stabilizes microtubules. With its ability to modulate microtubule dynamics, tau contributes directly or indirectly, to key structural and regulatory cellular functions. Particularly important is the influence tau exerts on axonal transport, which allows signaling molecules, trophic factors and other essential cellular constituents to travel along the axons. Under pathological conditions, tau becomes sequestered into insoluble aggregates called neurofibrillary tangles. This phenomenon is believed to have pathological consequences by promoting axonal transport deficits that ultimately lead to synaptic dysfunction and neuronal loss. To identify inhibitors of tau aggregation, a heparin-induced tau fibril formation assay was used that employed a recombinantly expressed fragment of tau, K18 (Q242-E372), bearing a P301L mutation (Gustke et al. 1994; Hong et al. 1998). This assay monitors tau fibrillization by Thioflavin T (ThT) fluorescence.
Gustke, N., B. Trinczek, et al. (1994). "Domains of tau protein and interactions with microtubules." Biochemistry 33(32): 9511-22.
Hong, M., V. Zhukareva, et al. (1998).
Li, W. and V. M. Lee (2006).
von Bergen, M., S. Barghorn, et al. (2001). "Mutations of tau protein in frontotemporal dementia promote aggregation of paired helical filaments by enhancing local beta-structure." J Biol Chem 276(51): 48165-74.
NCGC Assay Protocol Summary:
For screening, 2 uL/well human K18 P301L (15 uM unlabeled and 0.24 uM Alexa 594-labeled tau, final concentrations) in reagent buffer (100 mM sodium acetate pH 7) was dispensed into black solid 1536-well plates (Grenier) using a solenoid-based dispenser. Following transfer of 23 nL compound or DMSO vehicle by a pin tool, 2 uL/well heparin (20 uM final concentration) in reagent buffer was added and the plate centrifuged 15 s at 1000 RPM. Plates were incubated 6 hr at 37 C and then 1 uL/well ThT (30 uM final concentration) was added. After a 1 hr ambient incubation, the plates were read by an Envision (Perkin Elmer) to monitor ThT fluorescence (450/8 nm excitation and 510/23 nm emission).
Keywords: NIH Roadmap, MLPCN, MLI, MLSMR, NCGC, qHTS, tau, tauopathies, Alzheimer's disease, fibril, neurodegeneration, aggregation
Note: nearly all actives have a fitted effect of over 55% in size.
Potency is the fitted concentration of half-maximal effect.

Chain of Microtubule-associated protein tau (Homo sapiens) (P10636 561-689 P618L limits assumed): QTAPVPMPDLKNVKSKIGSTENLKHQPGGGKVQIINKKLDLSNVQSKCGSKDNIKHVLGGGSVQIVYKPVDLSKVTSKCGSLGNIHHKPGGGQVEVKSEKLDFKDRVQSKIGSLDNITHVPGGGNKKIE

| SMILES | Potency | activity, negative = inhibition |
| --- | --- | --- |
| CCN(CCCNC(=O)c1c(C)oc2ncn(CC(C)C)c(=O)c12)Cc1ccccc1 | inactive |  |
| O=C(Nc1ccc(F)cc1F)c1ccc2c(=O)n3c(nc2c1)CCCCC3 | inactive |  |
| CCOc1ccc(CNC(=O)c2cc(-c3ccc(Cl)s3)nc3ccccc23)cc1 | inactive |  |
| Cc1oc2c(c1C(=O)N1CCOCC1)C(=O)c1ccccc1C2=O | inactive |  |
| COc1ccc2c(Sc3ccc(C)cc3)c(C(=O)NC(C)c3ccccc3)[nH]c2c1 (stereo not given) | inactive |  |
| Cc1ccc(-c2nn3c(=O)cc(CN4CCN(S(=O)(=O)c5ccc(Cl)cc5)CC4)nc3s2)cc1 | inactive |  |
| CCOc1cc(C2C(C(=O)OC)=C(C)NC3=C2C(=O)c2ccccc23)ccc1O (stereo not given) | 14.1 µM (active) |  |
| COCCOC(=O)c1sc(=S)n(CCOC)c1N | 28.2 µM (active) |  |
| O=C(N/N=C/c1ccc([N+](=O)[O-])cc1)c1c[nH]c2ccccc12 | 2.82 µM (active) |  |
| CN(C(=O)CSc1nc2ccccc2n1Cc1ccccc1C#N)c1ccccc1 | inactive |  |
| CCn1cc(C(=O)NCc2ccc(C)cc2)c(=O)c2cc(S(=O)(=O)N3CCc4ccccc4C3)ccc21 | inactive |  |
| O=C(NC(=S)Nc1cccc2c(O)cccc12)c1cccc(Br)c1 | 12.6 µM (active) |  |
| CCc1nnc(NC(=O)c2nc3nccc(C)n3n2)s1 | inactive |  |
| NS(=O)(=O)c1ccc(NC(=O)COC(=O)c2c3c(nc4ccccc24)/C(=C\c2ccc4c(c2)OCO4)CCC3)cc1 | inactive |  |
| Cc1ccc(NC(=S)NCCN2CCOCC2)cc1 | inactive |  |
| COc1cc(COCC(O)CN2CCN(Cc3ccc4c(c3)OCO4)CC2)cc(OC)c1OC (stereo not given) | inactive |  |
| COc1ccccc1N1CCN(c2ncnc3onc(-c4ccc(F)cc4)c23)CC1 | inactive |  |
| Oc1c(C(c2ccccc2Cl)N2CCOCC2)sc2nc(-c3ccco3)nn12 (stereo not given) | inactive |  |
| Cc1nc2ccccc2nc1N/N=C/c1ccc(O)cc1O | 14.1 µM (active) |  |
| COc1ccccc1NC(=O)C1=C(C)NC2=C(C(=O)CCC2)C1c1ccc(C)o1 (stereo not given) | inactive |  |
| C(=N/Nc1cc(N2CCOCC2)nc(N2CCOCC2)n1)/c1ccccc1 | inactive |  |
| COc1ccccc1CNC(=O)C(=O)NCC(c1cccs1)S(=O)(=O)c1cccs1 (stereo not given) | inactive |  |
| Cc1cccc(-n2c(C)cc(/C=N\NC(=O)c3cccs3)c2C)c1 | inactive |  |
| CC1=C(c2ccc(C)c(C)c2)S(=O)(=O)NC1=NCc1ccccc1Cl | inactive |  |
| Cc1c(/C=N/N2C(=O)C3C4C=CC(C4)C3C2=O)c2ccccc2n1C (stereo not given) | inactive |  |

| SMILES | Potency | activity, negative = inhibition |
| --- | --- | --- |
| CN(C)c1ccc(/C=N/Nc2cc(N3CCOCC3)nc(N3CCOCC3)n2)cc1 | 7.94 µM (active) |  |
| CCOC(=O)c1[nH]c(C)c(CCC(=O)NCc2ccccc2C)c1C | inactive |  |
| Cc1ccc(CNS(=O)(=O)c2ccc(-c3cc(C(F)(F)F)on3)s2)cc1 | inactive |  |
| CCc1nnc2c3ccccc3nc(N3CCN(c4ccc(C)cc4C)CC3)n12 | inactive |  |
| COc1ccc(OCc2ccc(-c3nc(C#N)c(N4CCN(c5ccccc5)CC4)o3)o2)cc1 | inactive |  |
| COCCn1c(C)cc(C2=NNC(=Nc3ccc(F)cc3)SC2)c1C | inactive |  |
| CSC1=N/C(=C\C=C\c2cccs2)C(=O)S1 | 14.1 µM (active) |  |
| O=C(Nc1nnc(C2CC(=O)N(c3ccc(Cl)cc3)C2)s1)c1ccco1 (stereo not given) | inactive |  |
| O=C1CC(c2ccccc2)=NN1c1ccc([N+](=O)[O-])cc1 | 11.2 µM (active) |  |
| CC(=O)N(C)c1ccc(NC(=O)C(F)(F)F)cc1 | inactive |  |
| CCCN(CCC)C(=O)Cn1c(=O)n(-c2ccc(Cl)cc2)c(=O)c2c3c(sc21)CCCCC3 | inactive |  |
| CCCn1ccc2c(OCC(=O)NCc3ccc(F)cc3)cccc2c1=O | inactive |  |
| NNc1nc2c(Cl)cccc2s1 | 22.4 µM (active) |  |
| Cc1ccccc1CNC(=O)CSc1nnc(C)c2c(C)n(-c3ccccc3)nc12 | inactive |  |
| COc1cccc(C(=O)Nc2ccc(-c3cc(C(F)(F)F)nn3-c3ccccc3)cc2)c1 | inactive |  |
| CC1(OC(=O)CCc2ccccc2)C(=O)C=C2C=C(c3ccc(C#N)cc3)N(CCc3ccccn3)C=C2C1=O (stereo not given) | 28.2 µM (active) | 5.29% [at 11.5 µM] |
| Cc1cc(C(=O)N/N=C/c2ccc(N3CCOCC3)cc2)c(C)o1 | 3.98 µM (active) |  |
| CCOC(=O)Nc1ccccc1N1C(=O)c2ccccc2C1=O | inactive |  |
| COc1ccc(-c2nc(Cn3c(=O)cc(C)c4c(C)nn(-c5ccccc5)c43)c(C)o2)c(OC)c1 | inactive |  |
| Cc1cc(-c2n[nH]c(=S)n2/N=C/c2ccco2)n[nH]1 | inactive |  |
| CCCCC1=CC2=CC(=O)C(C)(OC(=O)CC)C(=O)C2=CN1CCCOC(C)C (stereo not given) |  | 0.166% [at 11.5 µM] |
| Cc1coc2c(O)cc3c(c12)OC1(N2CCCCC2)C(=O)NCCCC31 (stereo not given) | 15.8 µM (active) |  |
| Cc1cccc(Oc2c([N+](=O)[O-])c(=O)n(C)c3ccccc23)c1 | 14.1 µM (active) |  |
| COC/C=C/C1=CC2=CC(=O)C(C)(OC(=O)CCC(=O)OC)C(=O)C2=CO1 (stereo not given) | 15.8 µM (active) |  |
| CSc1nc(=O)c2c(n1C)NC(=O)CC2c1ccccc1OC(C)C (stereo not given) | inactive |  |

| SMILES | Potency | activity, negative = inhibition |
| --- | --- | --- |
| O=c1[nH]n(-c2ccc([N+](=O)[O-])cc2)c(=O)c2ccccc12 | inactive |  |
| CC/C(=N/Nc1ccccc1)c1cnnc(SC)n1 | 7.08 µM (active) |  |
| O=C(CSCc1cnn(-c2ccccc2)c1-n1cccc1)NCc1ccc(Cl)cc1 | inactive |  |
| COc1ccc(OC)c(CNC(=O)c2c3c(nc4ccccc24)C(=O)N(C2CCCCC2)C3)c1 | inactive |  |
| Cc1ccc(CCNC(=O)c2ccc(CNS(=O)(=O)c3ccc(C)cc3)cc2)cc1 | inactive |  |
| COc1ccc(/C(O)=C2/C(=O)C(=O)N(c3nc(C)c(C)s3)C2c2ccco2)cc1 (stereo not given) | inactive |  |
| CC(=O)Nc1ccc(NC(=O)c2sc3nc4c(c(-c5ccc(C)cc5)c3c2N)CCC4)cc1 | inactive |  |
| CCc1ccc(Sc2cc(C(=O)NCCCOC(C)C)c3ccccc3n2)cc1 | inactive |  |
| O=C(Nc1ccc(N2CCOCC2)cc1)c1ccc(-c2ccccc2[N+](=O)[O-])o1 | 2.24 µM (active) |  |
| C=CCNC(=S)N/N=C/c1ccc(C)s1 | inactive |  |
| Cc1onc(-c2ccc(F)cc2F)c1C(=O)Nc1cccc(C(F)(F)F)c1 | inactive |  |
| COc1ccc(CN2C(=O)CC(Cc3ccc(C)cc3)C2=O)cc1OC (stereo not given) | inactive |  |
| COc1ccc(-c2csc(N3CCN(Cc4ccc5c(c4)OCO5)CC3)n2)cc1 | inactive |  |
| CCOC(=O)c1ccccc1C(=O)N1CCOCCOCCOCC1 | inactive |  |
| NC(=O)c1sc2nc3c(c(-c4ccccc4)c2c1N)CCC3 | inactive |  |
| O=[N+]([O-])c1cc([N+](=O)[O-])c2cccnc2c1O | 12.6 µM (active) |  |
| Cc1cccc(C2CC(=O)Oc3c2c(=O)n(C)c2ccccc32)c1 (stereo not given) | inactive |  |
| Cc1cccc(N=C2NC(=O)/C(=C/c3cn(C)c4ccccc34)S2)c1 | 11.2 µM (active) |  |
| O=C(CSc1nnc(-c2ccncc2)n1-c1ccccc1)Nc1ccc(Cl)c(Cl)c1 | inactive |  |
| Cc1c(NC(=O)Nc2ccccc2)cccc1[N+](=O)[O-] | inactive |  |
| O=C(Nc1nc(-c2ccncc2)cs1)C1COc2ccccc2O1 (stereo not given) | 28.2 µM (active) |  |
| O=C(Nn1c(-c2ccccc2)nc2ccccc2c1=O)c1ccc([N+](=O)[O-])cc1 | inactive |  |
| COc1cccc(C(=O)Nc2ccc(N3CCCC3)cc2)c1 | 14.1 µM (active) |  |
| O=C(CSc1oc(-c2ccco2)nc1S(=O)(=O)c1ccccc1)c1ccc(Cl)cc1 | inactive |  |
| Cc1ccc(Nc2c(-c3ccc(N(C)C)cc3)nc3nc[nH]n23)cc1 | 14.1 µM (active) |  |

| SMILES | Potency | activity, negative = inhibition |
| --- | --- | --- |
| Cc1ccc(Cc2nc3ccccc3nc2SCC(=O)Nc2cccc(C(F)(F)F)c2)cc1 | inactive |  |
| CCN(CC)S(=O)(=O)c1cc([N+](=O)[O-])ccc1N=Nc1c(O)n(C)c2ccccc12 | inactive |  |
| Nc1ccccc1Sc1ccc(C(F)(F)F)cc1[N+](=O)[O-] | inactive |  |
| CCN(CC)c1ccc(NC(=O)CN2C(=O)c3cccnc3Oc3ccc(Cl)cc32)c(C)c1 | inactive |  |
| COc1ccc(C(=O)Nc2nc(-c3ccc(S(=O)(=O)N4CCOCC4)cc3)cs2)cc1 | inactive |  |
| COc1cc(Cl)c(C)cc1Nc1nnc(-n2nc(C)cc2C)c2ccccc12 | inactive |  |
| COc1ccccc1C1/C(=C(/O)c2ccc(OC(C)C)cc2)C(=O)C(=O)N1c1cc(C)on1 (stereo not given) | inactive |  |
| CCCOc1ccc(NC(=O)CC2C(=O)N(c3ccccc3)C(=O)N2Cc2ccco2)cc1 (stereo not given) | inactive |  |
| C(=N\N1CCN(c2ccccn2)CC1)/C1=C(N2CCOCC2)C(=C/c2ccccc2)/CC1 | 11.2 µM (active) |  |
| CCOC(=O)N1CCN(CC(=O)Nc2cc(C)nn2-c2nc3ccccc3s2)CC1 | inactive |  |
| COC(=O)c1cc(NC(=O)c2cnc(SC)nc2-c2ccccc2)cc(C(=O)OC)c1 | inactive |  |
| O=C(Nc1ccccc1F)C(c1ccccc1)N1Cc2ccccc2C1=O (stereo not given) | inactive |  |
| CCC(=O)Nc1ccc(C)cc1-c1nc2ccccc2n(Cc2ccccc2)c1=O | inactive |  |
| O=c1cc(CSc2ncn[nH]2)[nH]c2ccc(F)cc12 | inactive |  |
| COc1ccc(-c2cc(C(=O)NCc3cc(OC)c(OC)c(OC)c3)[nH]n2)cc1 | inactive |  |
| COc1ccc(-c2nn3c(=O)cc(CN4CCN(C(=O)c5ccc(OC)c(OC)c5)CC4)nc3s2)cc1 | inactive |  |
| CCOC(=O)c1c(C)[nH]c(C)c1S(=O)(=O)N1CCCC(C(=O)NCc2ccccc2Cl)C1 (stereo not given) | inactive |  |
| COCCNc1ncnc2c1c(-c1ccccc1)cn2-c1ccc(C)c(Cl)c1 | inactive |  |
| COc1ccc(NC(=O)CCNS(=O)(=O)c2ccc3c(c2)CCCC(=O)N3)cc1Cl | inactive |  |
| COCCNC(=O)CCCN1C(=O)c2ccccc2Sc2ncccc21 | inactive |  |
| CCOc1ccc2nc(N3CCCC(C(=O)Nc4cc(C)ccc4C)C3)sc2c1 (stereo not given) | inactive |  |
| CCN1CCN(c2ncc3c(n2)CC(c2ccccc2O)CC3=O)CC1 (stereo not given) | inactive |  |
| O=C(NC(=S)Nc1ccc(S(=O)(=O)N2CCOCC2)cc1)c1ccccc1[N+](=O)[O-] | inactive |  |
| Cc1cccc(-n2ccnc2SCC(=O)Nc2cccc3ccccc23)c1C | inactive |  |
